# Measured values as given in PubChem BioAssay AID2717 (Broad Institute, 2010).
# Hit rate of the full screen: of about 300,000 compounds, about 3,200 (1.1%) were called active. What follows is part of a selection rich in actives, with near analogues and random picks from the rest. Values without a mark were called inactive. No stated cut-off is given here; in the data, active means inhibition above about 75%; inconclusive means no clear call, values can overlap the other calls; inactive means below that; tested in HMLE shEcad cells.
# Experiment: growth suppression of cancer stem-like cells – cell-based, luminescence, primary screen (AID 2717)
# Details: cancer stem cell-like cells viability, at 7.5 µM, active compounds read high
row,Structure (SMILES),inhibition
1,COc1ccc(CCNC(=O)CSc2nc3[nH]ncc3c(=O)n2-c2cccc(C(F)(F)F)c2)cc1OC,-2.41%
2,CC(C)(C)c1ccc(C(=O)NCCn2c(N)c(C#N)c3nc4ccccc4nc32)cc1,35.6%
3,O=C(CN1C(=O)NC2(CCCCCCC2)C1=O)NCc1ccc(F)cc1,-11.3%
4,O=C(CCNC(=O)c1ccc(Cl)cc1)NC1CCCc2ccccc21 (centres undefined),27%
5,CCN1CCN(CCNC(=O)c2ccc3c(c2)NC(=O)/C(=C\c2ccc(OC)c(OC)c2)S3)CC1,12.1%
6,COc1ccc(-n2nnnc2-c2nc3ccccc3s2)cc1,10.3%
7,CC[C@]1(O)C[C@@H]2CN(CCc3c([nH]c4ccccc34)[C@@](C(=O)OC)(c3cc4c(cc3OC)N(C)[C@H]3[C@@](O)(C(=O)OC)[C@H](OC(C)=O)[C@]5(CC)C=CCN6CC[C@]43[C@@H]65)C2)C1,80.5% (active)
8,COc1ccc(/C=C/C(=O)c2ccc(NS(=O)(=O)c3ccc(C)cc3)cc2)cc1O,99.8% (active)
9,Cc1ccc(NC(=O)C2CC2)cc1S(=O)(=O)N1CCOCC1,-16%
10,NCCN1CCN2C(=O)CN(C(=O)c3ccccc3)CC12 (centres undefined),-9.2%
11,COC(=O)c1sc(-c2ccc(C(C)(C)C)cc2)cc1NC(=O)/C=C/C(=O)O,119% (active)
12,O=C(O)CC1=C(Nc2ccccc2)C(=O)N(c2ccccc2)C1c1ccc(Cl)cc1 (centres undefined),9.27%
13,COc1cccc(CC(=O)OCC(=O)NCc2ccc3c(c2)OCO3)c1,-4.31%
14,COc1ccc(C(=O)OCc2cc(=O)n3ccsc3n2)cc1F,-8.98%
15,CCOC(=O)[C@H]1[C@H]2COc3cc(OC)ccc3[C@@H]2N2C(=O)CN(Cc3ccc(Cl)cc3)C(=O)[C@@]12C,-21.1%
16,CCOC(=O)CCCCCC(=O)Nc1ccc2c(c1)CC(=O)N([C@@H](C)CO)C[C@H](C)[C@@H](CN(C)Cc1ccccc1)O2,-7.75%
17,Cc1nn(-c2ccccc2)nc1C(=O)OCC(=O)N1CCCCC1C (centres undefined),3.22%
18,COc1ccc(S(=O)(=O)N2CCN(C(C)C(=O)Nc3ccc(C(C)C)cc3)CC2)cc1 (centres undefined),-10.6%
19,Nn1c(SCC(=O)Nc2ccc3c(c2)CCC3)nnc1C1CC1,-6.39%
20,COc1cc(SC#N)ccc1N=Cc1c(C)[nH]n(-c2ccc(C)cc2)c1=O,84.4% (active)
21,COc1cc(OC)cc(C(=O)N[C@H](C(=O)NNC(=O)c2ccc(Br)cc2)C(C)C)c1,-10.3%
22,Cc1nnsc1C(=O)N/N=C/c1ccccc1Cl,-13.9%

row,Structure (SMILES),inhibition
1,C/C(N)=C(/C#N)C(=O)COC(=O)c1cc(-c2cccc(Br)c2)nc2ccccc12,21.7%
2,COc1ccccc1C1=CC(=O)CCC1,-22.3%
3,COc1ccc(/C=C/c2c(-c3cccc(C)c3)oc3ccc(-c4ccc5c(c4)OCO5)cc23)cc1,-7.1%
4,Cc1ccccc1NC(=O)CSC(=O)c1ccccc1,-3.3%
5,O=C1C=C(c2ccc(Cl)cc2)C(=O)N1Nc1ccccc1,107% (active)
6,COC(=O)/C=C\C(=O)Nc1cccc([N+](=O)[O-])c1,88.5% (active)
7,Cc1ccc(CNC(=O)CC(NC(=O)c2ccccc2)c2ccccc2)cc1 (centres undefined),-10.4%
8,Cc1ccc(-n2[nH]c(C)c(/C=N/N3C(=O)c4cccc5cccc(c45)C3=O)c2=O)cc1,24.4%
9,COc1ccc(C(=O)Nc2cc(S(=O)(=O)N3CCCC3)ccc2Cl)cc1,7.7%
10,Cc1ccc(C)c(NC(=O)CN(C)C(=O)COc2ccc3ccccc3c2)c1,-11.2%
11,Cc1ccc(N2C(=O)C3C4C=CC(CC4)C3C2=O)cc1Br (centres undefined),84.8% (active)
12,C=C(Br)Cn1c(CCCC)nc2ccccc21,77.7% (active)
13,CC(OC(=O)c1ccc([N+](=O)[O-])cc1)C(=O)NCC1CCCCC1 (centres undefined),-10.2%
14,O=C(Nc1cc(S(=O)(=O)Nc2ccc(Cl)cc2)ccc1O)c1ccc(F)cc1F,18.9%
15,CC1(C)CC(=O)c2ccc(O)cc2O1,2.93%
16,COc1ccc(-c2c(C#Cc3ccsc3)c3cc(-c4ccc(CN5CCOCC5)cc4)ccc3n2C)cc1,31.2%
17,COc1ccc(S(=O)(=O)NC(C)C(=O)Nc2cccc([N+](=O)[O-])c2)cc1 (centres undefined),-2.67%
18,CCOC(=O)/C(=C\c1ccc([N+](=O)[O-])cc1)C(=O)c1cc(C(C)=O)c(Nc2ccccc2)s1,88.4% (active)
19,CC(=O)c1sc(NC(=O)CCN2C(=O)C3CC=CCC3C2=O)nc1-c1ccccc1 (centres undefined),-4.39%
20,COc1ccc(NC(=O)/C(Cl)=C(/Cl)S(=O)Cc2ccc(C)cc2)cn1 (centres undefined),112% (active)
21,Cc1cc(C)cc(OCC(=O)OCC(=O)NC2CCCC2)c1,7.95%
22,O=S(=O)(c1ccccc1)c1nc(-c2ccccc2)oc1NCCCN1CCOCC1,-5.33%
